Structures are written as SMILES. Results filed as inconclusive are left out. Values without a mark were called inactive. Calls of active or inactive are those of the source. Calls follow the shape of the dose curve; as a rule, active = well fitted activation curve with a large enough effect; inconclusive = small, poorly fitted or top-dose-only effect; inactive = flat fitted curve, though single readings scatter.

The record followed here is PubChem BioAssay AID602478 (National Center for Advancing Translational Sciences (NCATS), 2012).

Chain of Luciferin 4-monooxygenase (Photinus pyralis) (P08659 whole entry, looked up): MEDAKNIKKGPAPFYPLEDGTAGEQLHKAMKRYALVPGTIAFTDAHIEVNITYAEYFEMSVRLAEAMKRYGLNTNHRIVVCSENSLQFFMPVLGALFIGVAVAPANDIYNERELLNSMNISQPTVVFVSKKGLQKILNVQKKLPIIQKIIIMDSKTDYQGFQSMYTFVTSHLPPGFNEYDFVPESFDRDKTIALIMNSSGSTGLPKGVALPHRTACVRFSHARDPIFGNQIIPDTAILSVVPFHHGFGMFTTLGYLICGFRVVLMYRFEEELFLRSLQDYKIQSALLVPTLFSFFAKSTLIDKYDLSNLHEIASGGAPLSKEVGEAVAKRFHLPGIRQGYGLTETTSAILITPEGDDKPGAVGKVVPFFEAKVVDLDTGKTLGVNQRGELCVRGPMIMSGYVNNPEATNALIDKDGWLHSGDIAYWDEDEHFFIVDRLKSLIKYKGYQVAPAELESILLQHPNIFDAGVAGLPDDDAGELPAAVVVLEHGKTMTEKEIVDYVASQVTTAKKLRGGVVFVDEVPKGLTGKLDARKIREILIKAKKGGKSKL

The assay concerns the target Luciferin 4-monooxygenase (Photinus pyralis) (UniProt P08659). Nature of the assay: FLuc inhibitory activity for the follow-up compounds in a cell-based translational read-through assay (72 hour incubation). Conditions: GripTite 293 FLucUGA read-through, luminescence; series mostly up to 38.3 µM; activation (luciferase signal increase): at the top concentration. An excerpt: NCGC Assay Overview: Firefly (Photinus pyralis) luciferase is one of the most commonly used transcriptional reporters. It is considered one of the more dynamically responsive reporters - that is, responsive to changes in reporter transcription - as it requires no post-translational modifications and is enzymatically active directly after protein synthesis (Wood, 1998). With no endogenous expression in mammalian cells and without the requirement of external excitation, it offers very little background signal, thus generally providing excellent signal to background for most assays. Previous profiling work to determine the prevalence of compounds that affect FLuc enzymatic activity (PubChem AID 411) identified that ~3% of the MLSMR library (then at ~72K) inhibited FLuc (Auld et al., 2008). […] Of the compounds identified in this profile that inhibited FLuc, 151 compounds were selected for further analysis, in an effort to better understand their mode of inhibiting FLuc. The assay described here was to determine the activity of the compounds in a cell-based firefly luciferase reporter gene assay originally designed to identify compounds that enchanced translational read-through of a FLuc cDNA that contained a premature stop codon (Auld et al., 2009; Auld et al., 2010). Compounds that enhance translational read-through or compounds that stabilize FLuc intracellularly are identified as active compounds in the assay.
NCGC Assay Protocol Summary: Reagents: Transient transfection of FlucUGA construct: TransFast Transfection Reagent (Promega #E2431); FLucUGA construct (refer to Auld et al., 2009) #GripTite 293 MSR Cell Line (Invitrogen #R795-07) #Complete growth media: DMEM (Invitrogen #11965), 10% HIFBS, 0.1mM MEM NEAA, 5mL/L pen-strep (of 5000U/mL stock), 600ug/mL Geneticin #Assay media: DMEM without phenol red (Invitrogen #21063), 5% charcoal-stripped HIFBS (Hyclone #SH30071.03), 0.1mM MEM NEAA In-house detection reagent: 300mM Tris-HCl, 300mM Trizma base, 300mM MgCl, 1% Triton-X100, 5mM DTT, 500uM Coenzyme A trilithium salt (Sigma #C3019),450uM ATP (Sigma #A7699), 1mM D-luciferin sodium salt monohydrate (Biosynth #L8240) Control compounds used were two known firefly luciferase inhibitors (3-(5-(3-chlorophenyl)-1,2,4-oxadiazol-3-yl)benzoic acid and 5-(2-fluorophenyl)-3-phenyl-1,2,4-oxadiazole), and DMSO. Assay Summary: Transient transfection of FlucUGA construct: Day 1: GripTite cells were plated in T175 flasks at a density of 1.75 x 10^7 cells/T175 flask in complete growth media without Geneticin and allowed to grow ON in a 37 degrees Celsius incubator. Day 2: Cells in T175 flask were transfected - with 10ug of DNA and 30uL Transfast in 12mL complete growth media without serum and without Geneticin for 4 hours at 37 degrees Celsius. After incubation, cells were trypsinized, spun down, and resuspended to a concentration of 3.3 x 10^5 cells/mL in assay media. 6uL of cells in assay buffer were dispensed at 2000cells/well (3.3 x 10^5 cells/mL) into Greiner solid-white TC-treated 1536-well plates using a Multidrop Combi (Thermo Fisher Scientific). Plates were incubated for one hour at 37 degree Celsius, 95% humidity, 5% CO2. These assay plates were then treated with 23nL of compound or DMSO using a Kalypsys pin tool, which allows for delivery of a 12-point titration of each compound to the assay plate, with a final compound concentration ranging from approximately ~38uM to 0.2nM. Assay plates were then incubated for 72 hours. After incubation, plates were washed three times with DPBS (7uL/well). After the third wash, 6uL of DPBS was added to each well. 3uL of 3X luciferase detection reagent was then added to each well using a flying reagent dispenser (FRD). After a 15 minute incubation to allow for cell lysis, luciferase activity was measured using a ViewLux CCD imager (PerkinElmer), with an average exposure time of 2-12 seconds.
With `COc1ccccc1C(=O)Nc1ccc(C(=O)Nc2ccccc2C(=O)O)cc1`, the “activation (luciferase signal increase)” value is 2.81%.

As to `Cc1ccc2nc(-c3ccc(N)cc3)sc2c1`, the Potency is 1420 nM (active).

As for `COc1ccc2nc(NC(=O)CCc3nc(-c4ccccc4F)no3)sc2c1`, the “activation (luciferase signal increase)” value was 13.1%.

On to `CC(=O)Nc1cccc(-c2nc3ccccc3s2)c1C`, for which the “activation (luciferase signal increase)” value is 6.4%.

For the compound `O=C(Nc1ccccc1C(=O)O)c1cccc(NC(=O)c2ccccc2Br)c1`, the “activation (luciferase signal increase)” value is 6.23%.

With `O=C(Nc1ccccc1C(=O)O)c1cccc(C(=O)Nc2ccccc2C(=O)O)c1`, the “activation (luciferase signal increase)” value was 2.32%.

As to `Nc1ccc2nc(-c3ccccc3)sc2c1`, the Potency was 1130 nM (active).

Consider `COc1ccc2nc(NC(=O)c3cccc(S(=O)(=O)N4CCOCC4)c3)sc2c1`, for which the “activation (luciferase signal increase)” value is 4.08%.

For `COc1ccc(C(=O)Nc2ccccc2C(=O)N/N=C/c2ccc(O)c(OC)c2)cc1`, the “activation (luciferase signal increase)” value is -2.18%.

As for `CCOc1ccc2nc(NC(=O)c3ccoc3C)sc2c1`, the Potency was 449 nM (active).

Consider `COc1cc(OC)cc(C(=O)Nc2ccc(-c3nc4ccccc4s3)c(C)c2)c1`, for which the “activation (luciferase signal increase)” value is 4.63%.

Consider `Nc1ccc(-c2nc3ccc(N)cc3s2)cc1`, for which the Potency is 4000 nM (active).

As for `Cc1cccc(NS(=O)(=O)c2cccc(C(=O)Nc3cccc(C(=O)O)c3)c2)c1`, the “activation (luciferase signal increase)” value is 5.34%.

Regarding `O=C(Nc1ccccc1C(=O)O)c1cccc(NC(=O)c2ccccc2Cl)c1`, the “activation (luciferase signal increase)” value was 5.43%.

On to `COc1ccccc1C(=O)Nc1ccc(C(=O)O)cc1`, for which the “activation (luciferase signal increase)” value is 6.84%.

As for `O=C(O)c1cccc(NC(=O)c2ccccc2NC(=O)c2ccco2)c1`, the “activation (luciferase signal increase)” value is 10.3%.

For the compound `CC(C)(C)NC(=O)c1ccccc1-c1nc2ccccc2s1`, the “activation (luciferase signal increase)” value was 1.37%.

As to `COc1ccc2nc(NC(=O)c3ccc([N+](=O)[O-])o3)sc2c1`, the Potency is 20000 nM (active).

As to `c1ccc2sc(-c3ccc4c(c3)OCO4)nc2c1`, the Potency is 1790 nM (active).

Consider `O=C(Nc1cccc(-c2nc3ccccc3s2)c1)C1=COCCO1`, for which the “activation (luciferase signal increase)” value was 9.49%.

Turning to `COc1ccc2nc(NC(=O)c3nc(S(=O)(=O)Cc4ccc(C)cc4)ncc3Cl)sc2c1`, the “activation (luciferase signal increase)” value was -4.78%.

As for `COc1cccc(OC)c1C(=O)Nc1cccc(C(=O)Nc2cccc(C(=O)O)c2)c1`, the “activation (luciferase signal increase)” value is 5.11%.

On to `COc1cc(OC)cc(C(=O)Nc2ccccc2-c2nc3ccccc3s2)c1`, for which the “activation (luciferase signal increase)” value is 4.56%.

As to `O=C(O)c1cccc(NC(=O)c2cccc(NC(=O)C3CCCO3)c2)c1` (stereo not given), the “activation (luciferase signal increase)” value was 7.52%.

For `CC(C)Oc1ccc(C(=O)Nc2ccc(-c3nc4ccccc4s3)cc2)cc1`, the “activation (luciferase signal increase)” value is 8.81%.

Take `COc1ccc(CC(=O)Nc2cccc(C(=O)Nc3ccccc3C(=O)O)c2)cc1OC`: the “activation (luciferase signal increase)” value was 11.8%.

For the compound `O=C(O)c1cccc(NC(=O)c2cccc(S(=O)(=O)Nc3cccc(F)c3)c2)c1`, the “activation (luciferase signal increase)” value was 0.415%.

For `COc1ccc(-c2nc3ccccc3s2)cc1O`, the Potency was 14200 nM (active).

Take `O=C(Cc1ccc(Cl)cc1)Nc1cccc(C(=O)Nc2ccccc2C(=O)O)c1`: the “activation (luciferase signal increase)” value is 1.21%.

On to `O=C(Nc1ccccc1C(=O)O)c1cccc(NC(=O)c2ccc(Br)o2)c1`, for which the “activation (luciferase signal increase)” value was 2.35%.

Take `O=C(O)c1cccc(NC(=O)c2ccc(S(=O)(=O)c3ccccc3)cc2)c1`: the “activation (luciferase signal increase)” value is -1.83%.

As to `Cc1ccc(NS(=O)(=O)c2ccc(Cl)c(C(=O)Nc3cccc(C(=O)O)c3)c2)cc1`, the “activation (luciferase signal increase)” value is 5.38%.

Turning to `CCOc1ccc(C(=O)Nc2ccccc2C(=O)O)cc1`, the Potency was 14200 nM (active).

Consider `Nc1ccc(-c2nc3ccc(C(=O)O)cc3s2)cc1`, for which the Potency is 159 nM (active).

On to `COc1cc(C(=O)Nc2cc(C)c(O)c(-c3nc4ccccc4s3)c2)cc(OC)c1OC`, for which the “activation (luciferase signal increase)” value is 0.911%.

Consider `O=C(Cc1ccccc1)Nc1ccccc1C(=O)Nc1ccc(C(=O)O)cc1`, for which the “activation (luciferase signal increase)” value is 9.41%.

In the case of `O=C(Nc1ccccc1C(=O)O)c1cc(S(=O)(=O)Nc2ccccc2)ccc1Cl`, the “activation (luciferase signal increase)” value is 2.25%.

With `Cc1c(NC(=O)c2cccs2)cccc1-c1nc2ccccc2s1`, the “activation (luciferase signal increase)” value is 17.8%.

Turning to `O=C(COC(=O)c1ccccc1[N+](=O)[O-])c1ccc2c(c1)OCO2`, the “activation (luciferase signal increase)” value is 3.99%.

With `CC(C)CC(=O)Nc1cccc(C(=O)Nc2ccccc2C(=O)O)c1`, the “activation (luciferase signal increase)” value is -2.22%.
